# NPC1 prom act: NPC1 promoter activation; 320,000 tested, 2.4% active; Potency, µM (doses to about 9.22 µM), without a hit: at the highest dose activation, most hits filed as activators; AID 485313; Huh7 NPC1 promoter luciferase reporter, 24 h; also: % of control where 0% means no effect; nearly all actives have a fitted effect of over 60% in size
#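 Huh7 cells stably carrying NPC1 promoter–luciferase, plated in Opti-MEM with 10% FBS for 2 h, were exposed to compound in DMSO for 24 h at 37 °C; luciferase reagent was added for 10 min and luminescence read.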
# KinaseGlo FLuc: counter-screen: inhibitors of Kinase-Glo firefly luciferase. Kinase-Glo luciferase, ATP luminescence, 8 min. Potency, µM (titrated, usually from 38.3 µM), inactives show at the highest dose activity change, negative = inhibition, most hits filed as inhibitors. 200,000 tested, 0.28% active. Q27757; also: % is scaled to controls: 0 for no effect and ±100 for the full control effect; nearly all actives have a fitted effect of over 60% in size
#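 Inhibition of Kinase-Glo luciferase light generation was assessed at 10 uM ATP in pH 7.2 imidazole buffer, with luminescence measured after eight minutes at ambient temperature.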
# FLuc modulator: firefly luciferase modulation, counter-screen for miR-21 project. Potency, µM (top dose mostly 57.5 µM), for the others: at the highest dose activity change, negative = inhibition, most hits filed as inhibitors. P08659. purified FLuc, Km substrates, luminescence inhibition. AID 588342. 360,000 tested, 6.9% active;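 also: plate controls were vehicle for no effect and reference inhibitor for full effect; nearly all actives have a fitted effect of over 55% in size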
# Target sequence (P08659 whole entry, looked up): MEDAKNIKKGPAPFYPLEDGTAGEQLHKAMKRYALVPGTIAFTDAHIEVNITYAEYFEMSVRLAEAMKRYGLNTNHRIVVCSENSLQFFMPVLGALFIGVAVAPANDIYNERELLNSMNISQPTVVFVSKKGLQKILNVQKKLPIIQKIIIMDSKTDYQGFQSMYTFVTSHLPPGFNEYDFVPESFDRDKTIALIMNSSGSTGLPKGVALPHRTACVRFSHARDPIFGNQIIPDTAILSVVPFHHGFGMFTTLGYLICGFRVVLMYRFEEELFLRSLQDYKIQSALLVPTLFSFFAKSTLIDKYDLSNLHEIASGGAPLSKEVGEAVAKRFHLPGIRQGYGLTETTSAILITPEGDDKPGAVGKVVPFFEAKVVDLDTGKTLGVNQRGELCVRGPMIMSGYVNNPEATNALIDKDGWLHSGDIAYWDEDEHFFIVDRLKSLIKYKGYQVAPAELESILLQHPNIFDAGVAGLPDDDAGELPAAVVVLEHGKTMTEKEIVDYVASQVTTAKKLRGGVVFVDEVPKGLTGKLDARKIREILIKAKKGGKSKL
#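 Purified P. pyralis luciferase, 10 nM final, with Km-level 10 uM D-luciferin and 10 uM ATP in 50 mM Tris acetate pH 7.5, 10 mM Mg acetate, 0.01% Tween-20, 0.05% BSA; 6-point qHTS titration about 60 µM downward; luminescence read.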
# SMN2 splice enh: SMN2 splice variant enhancement | HEK293 SMN2-luciferase splicing reporter, luminescence, 30-36 h | Potency, µM (doses to about 46.1 µM), for inactives: at the top dose activity change, positive = activation, usual class: activators | 210,000 tested, 2.8% active | AID 1458; also: % of control where 0% means no effect; nearly all actives have a fitted effect of over 55% in size
#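 HEK293 cells carry an SMN2 minigene-luciferase reporter in which exon 7 inclusion puts luciferase in frame. Cells were seeded at 2000 cells/well, attached for 10-12 hours, then exposed to compounds for 30-36 hours at 37C before ONE-Glo luminescence.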
# ELG1 genotoxic: inducers of genotoxicity in HEK293T ELG1-luciferase cells | 330,000 tested, 1.3% active | AID 504466 | Potency, µM (titrated, usually from 46 µM), inactives show at the top dose activity change, positive = activation, usual class: activators | HEK293T ELG1-luciferase reporter, luminescence, 16 h; also: % of control where 0% means no effect; nearly all actives have a fitted effect of over 60% in size
#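 HEK293T cells expressing luciferase-tagged ELG1 were treated with compound or DMSO for 16 hr at 37°C. Luciferase activity was then read after 30 min with ONE-Glo at room temperature; rising signal flags genetic stress.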
# Rab9 prom act: activates the Rab9 promoter | Huh7 Rab9 promoter-luciferase reporter, luminescence, 24 h | Potency, µM (top dose mostly 9.22 µM), for the others: at the highest dose activation, negative = inhibition, most hits filed as activators | 320,000 tested, 2.8% active | AID 485297; also: % of control where 0% means no effect; nearly all actives have a fitted effect of over 60% in size
#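 Luminescence read-out: Huh7 cells stably expressing Rab9-luciferase, treated 24 h with compound at 37 °C, then lysed with luciferase reagent for 10 min at ambient before reading.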
# Numbers without * were called inactive; ? = inconclusive; . = not tested or not shown; [ ] = another dose, or the depositor's remark. This is a sample that favours compounds with a hit; in the whole collection about 7.5% have one here. Calls follow the shape of the dose curve; as a rule, active = well fitted curve in the direction sought with a large enough effect; inconclusive = small, poorly fitted or top-dose-only effect, or another doubt; inactive = no such curve, though single readings can be large; an effect the other way counts as inactive or inconclusive. Potency is read from the fitted curve at half-maximal effect.
SMILES,NPC1 prom act,KinaseGlo FLuc,FLuc modulator,SMN2 splice enh,ELG1 genotoxic,Rab9 prom act
O=C(Cn1nnc2ccccc21)Nc1ccc([N+](=O)[O-])cc1,-2.4%,.,0.9%,.,1.9%,-0.6%
CCc1ccc(-c2nc(NC(=S)NC(=O)c3cccs3)sc2C)cc1,2.9%,2.7%,2.5%,16.1%,2.7%,0.8%
O=C(/C=C/c1ccccc1)OCC(=O)c1c[nH]c2ccccc12,.,.,.,.,-2.3%,.
c1ccc2sc(SSc3nc4ccccc4s3)nc2c1,.,.,.,0.8%,.,.
COc1ccc(OCc2cc(C(=O)NCc3nc(C)cs3)no2)c(Cl)c1,?,.,13.5µM*,.,?,?
C[N+](C)(C)CC(=O)N1CCN(c2ccc3ccccc3n2)CC1,0.1%,.,1.5%,.,-0.5%,-0.6%
CCN(C(=O)c1ccco1)c1nnc(-c2cccnc2)s1,?,.,13.5µM*,.,?,?
CC(C)NC(=O)c1cc(-c2cccs2)nc2ccccc12,-2.5%,.,-10.7%,.,-10.8%,0.0%
CC1Sc2ccc(C(=O)OCc3ccccc3Cl)cc2NC1=O (stereo not given),2.24µM*,.,2.13µM*,.,?,1µM*
COc1ccccc1CNC(=O)c1ccc2c(c1)nnn2C1CCCC1,.,.,-10.9%,.,.,.
Clc1ccc2nc(N3CCN(c4ccccc4)CC3)sc2c1,1.41µM*,-1.8%,0.601µM*,3.16µM*,?,0.891µM*
Cc1ccc(O)c(NC(=O)/C=C/C(=O)O)c1,-3.7%,1.2%,2.9%,-18.2%,0.8%,-3.0%
CN(C)c1ccc(-c2nnc3n(Cc4ccccc4)c(=O)c4ccccc4n23)cc1,.,.,-0.7%,.,.,.
CCOc1ccc2nc(NC(=O)c3ccccn3)sc2c1,0.1µM*,.,0.379µM*,.,?,?
Cc1cccc(/C(N)=N/OC(=O)c2ccc(Br)o2)c1,21.9%,-14.3%,4.26µM*,?,?,2.0%
COc1ccc(OCc2cc(C(=O)NC3Cc4ccccc4C3)no2)c(Cl)c1,-23.7%,.,2.6%,.,-5.1%,-10.4%
O=C(Nc1cccnc1)c1ccc(Oc2ccccc2)cc1,?,-10.7%,3.38µM*,-5.0%,4.11µM*,?
CC12CCC(=O)N1C(C(=O)NNC(=O)COc1ccc(Br)cc1)CS2 (stereo not given),-0.9%,.,-5.5%,.,-11.4%,-3.5%
O=C(CSc1nc(=O)n(Cc2ccco2)c2c1CCC2)NCc1ccccc1Cl,.,.,-15.3%,.,.,.
COc1cccc2c1C(=O)CC(c1ccccc1)O2 (stereo not given),.,-1.1%,.,.,.,.
O=C(CC1Nc2ccccc2NC1=O)c1ccccc1 (stereo not given),?,?,3.01µM*,12.6µM*,9.2µM*,2.51µM*
CCN=c1scc(C)n1/N=C/c1cc(Br)c(O)c(Br)c1,-0.9%,0.1%,19µM*,?,-6.0%,-1.2%
COc1cccc(NC(=O)CSc2nnc3[nH]c(=O)cc(-c4ccccc4)n23)c1,.,.,1.2µM*,.,.,.
CCn1ncc(/C=C2/SC(=S)NC2=O)c1C,1.4%,-0.6%,15.1µM*,13.4%,-1.0%,1.7%
COc1ccc(NC(=O)c2cccs2)cc1,?,-26.5%,15.1µM*,17.8µM*,?,?
SMILES,NPC1 prom act,KinaseGlo FLuc,FLuc modulator,SMN2 splice enh,ELG1 genotoxic,Rab9 prom act
CC(C)c1ccc(NC(=O)NN2CCOCC2)cc1,3.16µM*,-1.7%,26.9µM*,12.6µM*,16.4µM*,3.55µM*
COc1cc2[nH]c(-c3cccc(F)c3)cc(=O)c2cc1OC,-5.8%,11.1%,?,5.5%,0.5%,-4.6%
O=c1cc(-c2ccc([N+](=O)[O-])cc2)nc2cc(-c3ccc(Cl)cc3)[nH]n12,0.1%,-0.4%,?,-3.3%,-1.4%,-7.3%
COc1ccc(NC(=O)CCc2c(C)nn(-c3ccc(N4CCCC4)nn3)c2C)cc1Cl,.,.,21.3µM*,.,.,.
CC(Cc1cccs1)NC(=O)Nc1ccc(Cl)c(Cl)c1 (stereo not given),?,2.9%,21.3µM*,5.8%,2.2%,?
Cc1cc(N2CCOCC2)nc2ccc(NC(=O)CCC(=O)N3CCCCC3)cc12,?,-0.3%,?,8.91µM*,?,3.98µM*
COc1cc(OC)cc(-c2nc3nc(C)c(CCC(=O)Nc4ccc(C)c(C)c4)c(C)n3n2)c1,.,.,-4.6%,-10.1%,.,.
Cc1cc(C(=O)N/N=C/c2ccco2)n[nH]1,14.4%,-11.6%,-18.5%,7.6%,14.4%,22.1%
CCN(CC)c1ccc(-c2nn3c(-c4n[nH]c5c4CCC5)nnc3s2)cc1,-8.9%,-5.6%,21.3µM*,4.1%,1.2%,-13.3%
O=C(Nc1nnc(SCC(=O)N2CCCc3ccccc32)s1)c1ccccc1,?,-0.5%,1.51µM*,11.2µM*,12.5%,?
Cc1cccc(N2CCN(C(=S)Nc3ccc4nc5n(c(=O)c4c3)CCCCC5)CC2)c1C,0.0%,-1.2%,-6.0%,-9.1%,9.9%,0.2%
COC(=O)c1oc2ccc(OC)cc2c1N,12.8%,-2.4%,21.3µM*,?,11.5%,29.0%
On1c(-c2ccccc2)nc2ccccc21,-5.2%,.,?,.,5.4%,-4.6%
COc1ccc(NS(=O)(=O)c2ccc(Cl)c(C(=O)O)c2)cc1S(=O)(=O)N1CCCCC1,-0.4%,-0.5%,?,2.7%,-3.4%,3.1%
Cn1ccnc1SCC(=O)c1ccc(O)cc1,24.1%,.,-17.6%,.,12.3%,?
CCCn1nc(NC(=O)c2ccccn2)c2cc3cc(C)ccc3nc21,28.5%,2.4%,10.7µM*,?,6.1%,14.6%
O=C(NC1CCCCC1)C1COc2ccccc2O1 (stereo not given),0.5%,.,1.8%,.,3.7%,3.3%
CCCc1cc(=O)n2[nH]c(-c3ccc(Cl)cc3)cc2n1,?,.,15.1µM*,.,?,2.82µM*
Cc1ncoc1C(=O)Nc1ccc(Oc2ccccc2)cc1,?,-2.6%,15.1µM*,-3.5%,5.1%,?
COc1ccc(-c2cc(C(=O)Oc3ccc(C)cc3)c3ccccc3n2)cc1,.,.,?,15.2%,.,.
O=C(NCCCCO)c1ccc2c3c(cccc13)CC2,-5.5%,0.8%,-1.7%,.,7.4%,7.9%
COc1cccc(C(=O)Nc2ccc3nc(SCC(=O)N4CCOCC4)sc3c2)c1,.,.,15.1µM*,.,.,.
O=C(Cn1ncc2c3ccccc3n(Cc3ccccc3)c2c1=O)NCCc1ccc(Cl)cc1,.,.,-0.5%,7.9%,.,.

# Assay outcomes: PubChem, National Center for Advancing Translational Sciences (NCATS)
